The panel holds about 83,000 compounds, 20% with a hit somewhere; the sample as a whole holds those more often.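 Plates (96-well) were seeded with cells, treated with compound at one concentration, and incubated for 48 hours before percent growth was determined.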 A number with no mark means an inactive call. Activity calls are given as the source filed them. Rule for the calls: active = growth percent below 10; inactive = the rest.
What was measured:
Assay in all cases: NCI-60 one-dose screen, 48 h (100 = growth as untreated, 0 = no growth, -100 = all killed)
Conditions in all cases: 10 µM unless noted
HCT-15 colon = test system: HCT-15 colon
HT29 colon = test system: HT29 colon
SNB-75 CNS = test system: SNB-75 CNS
SNB-19 CNS = test system: SNB-19 CNS
U251 CNS = test system: U251 CNS
PC-3 prostate = test system: PC-3 prostate
SK-MEL-5 melanoma = test system: SK-MEL-5 melanoma
UACC-62 melanoma = test system: UACC-62 melanoma
LOX IMVI melanoma = test system: LOX IMVI melanoma
SK-MEL-28 melanoma = test system: SK-MEL-28 melanoma

| Structure (SMILES) | growth (HCT-15 colon) | growth (HT29 colon) | growth (SNB-75 CNS) | growth (SNB-19 CNS) | growth (U251 CNS) | growth (PC-3 prostate) | growth (SK-MEL-5 melanoma) | growth (UACC-62 melanoma) | growth (LOX IMVI melanoma) | growth (SK-MEL-28 melanoma) |
| --- | --- | --- | --- | --- | --- | --- | --- | --- | --- | --- |
| CC(C)(C)n1cc(-c2ccnc(NCCNS(=O)(=O)c3cccc4ccccc34)c2)c(-c2cccc(F)c2)n1 | -37.2% (active) | -29.6% (active) | -17.6% (active) | 27.5% | -18.7% (active) | 4.9% (active) | -97.1% (active) | 8% (active) | -86.8% (active) | -2.58% (active) |
| CCOC(=O)C1=C(NC)OCC1=O | 111% | 99.6% | 99.1% | 109% | 96.5% | 85.7% | 93.4% | 103% | 101% | 110% |
| N#Cc1cnc(NCCc2ccncc2)nc1-n1cnc2ccccc21 | 36.8% | 49% | 82.6% | 94.7% | 58.7% | 64.1% | 79.8% | 48.5% | 41.2% | 80.9% |
| C=C1C(=O)O[C@H]2[C@H]1CC/C(COC(=O)CSCCSCC(=O)OC/C1=C/CC[C@@]3(C)O[C@H]3[C@H]3OC(=O)C(=C)[C@@H]3CC1)=C\CC[C@@]1(C)O[C@@H]21 | -18.1% (active) | 0.0255% (active) | 56.6% | 55.9% | 7.29% (active) | 1.19% (active) | 78.4% | 25.6% | -53.3% (active) | 4.71% (active) |
| O=S(=O)(NCCNc1cc(-c2c(-c3cccc(O)c3)nc3sccn23)ccn1)c1ccc(C(F)(F)F)cc1 | 25.2% | 32.6% | 38.3% | 54.8% | 34.8% | 31.4% | -2.62% (active) | 40.1% | 37.8% | 55.7% |
| CCOC(=O)c1ccc2[nH]c(O)c(C(=Nc3ccc(N(C)C(=O)CN4CCN(C)CC4)cc3)c3ccccc3)c2c1 | -23.6% (active) | -33.8% (active) | -99.2% (active) | 2.34% (active) | -86.4% (active) | 4.9% (active) | -94% (active) | 17% | -93.2% (active) | -11.9% (active) |
| C#Cc1ccc(NC(=O)c2ccc(/C=C/C(=O)c3nccn3C)cc2)cc1 | -44.4% (active) | -17.3% (active) | -98.3% (active) | -78.9% (active) | -67% (active) | -56.2% (active) | -94.3% (active) | -50.7% (active) | -93% (active) | -30.7% (active) |
| Oc1c(Cl)cc(Cl)c2ccc(Cn3cc(-c4cc(F)cc(F)c4)nn3)nc12 | 41.9% | 68.5% | 58.6% | 94.1% | 96.2% | 84.8% | 98.5% | 74.1% | 20.8% | 61.4% |
| CCn1cc(C(=O)N/N=C/c2cccs2)c(=O)c2cc(F)c(N3CCNC(C)C3)c(F)c21 (stereo not given) | 25% | -76.7% (active) | 88.5% | 73% | 53.3% | 76.3% | 69.8% | 96.5% | -84.1% (active) | 89.9% |
| CCCc1cc(NC)nc(S(=O)(=O)CC)n1 | 104% | 107% | 88.6% | 102% | 107% | 109% | 104% | 93.8% | 103% | 106% |
| CC1(C)CC[C@]2(C(=O)O)CC[C@]3(C)C(=CC[C@@H]4[C@@]5(C)C/C(=C/O)C(=O)C(C)(C)[C@@H]5CC[C@]43C)[C@@H]2C1 | 24.4% | 26.6% | 95.4% | 60.1% | 28.3% | 31.4% | 67.8% | 61.6% | 27.4% | 52.2% |
| O=C(Nc1nc2ccc(F)cc2s1)c1cccnc1Nc1ccc(Cl)cc1 | 29% | 30.1% | 62.2% | 26.4% | 21.6% | 14% | 5.56% (active) | 28.4% | 48.3% | 61.9% |
| O=C(Cn1c(-c2ccc([N+](=O)[O-])cc2)nc2ccccc21)NNC(=O)c1cccnc1 | 80.9% | 77.2% | 53.3% | 86.5% | 77.9% | 69% | 83.8% | 66.2% | 65.3% | 108% |
| O=C(c1ccc(-c2ccccc2)cc1)c1ccc([N+](=O)[O-])cc1 | 103% | 104% | 105% | 101% | 99% | 86.7% | 97.3% | 92.7% | 98.4% | 122% |
| CC(C)(C)n1cc(-c2ccnc(NCCCNS(=O)(=O)c3ccc(F)cc3)c2)c(-c2cccc(F)c2)n1 | 5.18% (active) | 6.93% (active) | 85% | 72.7% | 45.5% | 46.1% | 33.7% | 72.7% | 33.7% | 82.4% |
| Oc1c(Cl)cc(Cl)c2ccc(Cn3cc(-c4ccc(C(F)(F)F)cc4)nn3)nc12 | 31.3% | 74.2% | 74.1% | 93.3% | 99.8% | 74.6% | 98.8% | 73.9% | 9.23% (active) | 51.2% |
| O=C(NCc1ccccc1)Nc1ccccc1CNc1nc(Nc2ccc(OCCN3CCCC3)cc2)ncc1Cl | 56.6% | 68.4% | 82.4% | 94.3% | 45.5% | 94.5% | 95.2% | 98.6% | 88.8% | 105% |
| COc1ccccc1NC(=O)Cn1cc(CN2CCN(c3ccnc4cc(Cl)ccc34)CC2)nn1 | 91.8% | 105% | 75.2% | 93.2% | 97.1% | 71.8% | 73% | 83.9% | 95.1% | 84.1% |
| CN(C)CCCn1c2c(c3ncccc3c1=O)C(=O)c1ccccc1-2 | 28.6% | 20.9% | 79% | 37.3% | 29% | 39% | 30.7% | 34.6% | 19.1% | 65% |
| COC(=O)/C=C1/SC(=Nc2ccc(C)cc2)N(CCc2c[nH]c3ccc(O)cc23)C1=O | 14.7% | 90.9% | 52% | 51.8% | 34.7% | 39% | 50.5% | 42.2% | -17.8% (active) | 48.4% |
| CN1C(=O)/C(=C/c2cn(-c3ccccc3)nc2-c2ccccc2)SC1=S | 103% | 109% | 101% | 100% | 110% | 90.2% | 98% | 86.7% | 89.6% | 105% |
| Fc1ccc(-c2nn(-c3ccccc3)cc2-c2nc3ccccc3o2)cc1 | 33.9% | 99.6% | 119% | 67.3% | 33.4% | 51.6% | 57.9% | 74.9% | 24.7% | 108% |
| COc1cc(-c2cc(-c3cccs3)c(C#N)c(N3CCOCC3)n2)cc(OC)c1OC | 25.2% | 22.2% | 69.2% | 95.2% | 52.9% | 67% | 45.7% | 63.6% | 81.5% | 91.4% |
| COc1ccccc1Nc1nc2c(s1)C1=CC[C@H]3[C@@H]4CC[C@H]([C@H](C)CCCC(C)C)[C@@]4(C)CC[C@@H]3[C@@]1(C)CC2 | 103% | 101% | 97.6% | 104% | 113% | 92.7% | 100% | 96.7% | 94% | 110% |
| O=C(Cn1cc(CN2C(=O)c3ccccc3S2(=O)=O)nn1)Nc1nc2ccccc2s1 | 107% | 97.9% | 81.2% | 98.1% | 98.7% | 93.2% | 104% | 97.5% | 92.5% | 106% |
| CC(=O)n1nc(C(=O)OC(C)C)c2cc(C)c(C)cc21 | 90.9% | 97.8% | 80.7% | 98.5% | 86.3% | 74.2% | 92% | 97.6% | 97% | 114% |
| N#Cc1c(N)nnn1Cc1cc(=O)oc2c1ccc1ccccc12 | 102% | 101% | 88.7% | 91.7% | 97.5% | 93.4% | 97.6% | 92.5% | 59.3% | 113% |
